The nature of test [1]: qHTS assay to identify small molecule agonists of the estrogen receptor alpha (ER-alpha) signaling pathway in the presence of an antagonist - cell viability counter screen (AID 1259386).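 Also: cells exposed to compounds for 22 h at 37 °C before the viability read; nearly all actives have a fitted effect of over 30% in size.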 Also: potency is read from the fitted curve at half-maximal effect. The procedure, abridged: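 VM7Luc4E2 cells (endogenous full-length ER-alpha, 4×ERE-luciferase) were held 5 days in phenol red-free medium with 10% charcoal-stripped FBS, plated, then given 10.0nM ICI-182,780 and compounds at 15 concentrations for 22hr at 37C; viability read by CellTiter-Fluor fluorescence.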

Test [2] can be described thus: qHTS assay to identify small molecule antagonists of the progesterone receptor (PR) signaling pathway - cell viability counter screen (AID 1346798). Also: nearly all actives have a fitted effect of over 50% in size. Also: potency is read from the fitted curve at half-maximal effect. The essentials:
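Viability was determined by ATP-based luminescence (CellTiter-Glo) in PR-UAS-bla HEK293T cells cultured in 2% charcoal-stripped serum and incubated 16 hr with compounds under R5020 stimulation.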

Test [3] in a line: qHTS assay to identify small molecule agonists of the progesterone receptor (PR) signaling pathway - cell viability counter screen (AID 1346799; calls by dose curve; also: nearly all actives have a fitted effect of over 45% in size; also: potency is read from the fitted curve at half-maximal effect). The procedure, abridged: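 Viability was scored by ATP luminescence (CellTiter-Glo, 30 min, room temperature) in the same wells used for the reporter readout, after 16 hr compound exposure of PR-UAS-bla HEK293T cells.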
Test [4] can be described thus: qHTS assay to identify small molecule agonists of the TGF-beta/Smad signaling pathway - cell viability counter screen (AID 1346829). Also: nearly all actives have a fitted effect of over 45% in size. Also: potency is read from the fitted curve at half-maximal effect. The procedure, abridged: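 Cytotoxicity counter screen: CellTiter-Glo luminescence (30 min, room temperature) measured in the SBE-bla HEK 293T reporter wells after 5 hr compound treatment at 37 C and the 2 hr substrate step.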
Test [5] has as its target Thyrotropin-releasing hormone receptor (Homo sapiens) (UniProt P34981). Put plainly: qHTS assay to identify small molecule agonists of the thyrotropin-releasing hormone receptor (TRHR) signaling pathway (AID 1346891; calls by dose curve; also: series mostly up to about 58 µM). The essentials: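 Kinetic fluorescence (3 min, 1 s intervals) reported intracellular calcium after compound transfer onto TRHR-Hek293 cells pre-loaded with dye for 2 h at 37 °C.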

Test [6] has the same target. Put plainly: qHTS assay to identify small molecule antagonists of the thyrotropin-releasing hormone receptor (TRHR) signaling pathway (AID 1346877; active = well fitted inhibition curve with a large enough effect in the repeat runs, not every such curve was filed as active; also: series mostly up to about 51 µM). The essentials: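 TRHR-expressing HEK293 cells were seeded, cultured 18 h at 37 °C, then loaded with calcium dye for 2 h. Compounds were pre-incubated 5 min at room temperature before 1 nM TRH (final) was added, and kinetic fluorescence was recorded for 3 min.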

Test [7] is described as follows: qHTS assay to identify small molecule antagonists of the TGF-beta/Smad signaling pathway - cell viability counter screen (AID 1346824). Also: nearly all actives have a fitted effect of over 50% in size. Also: potency is read from the fitted curve at half-maximal effect. The essentials:
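SBE-bla HEK 293T cells were plated overnight at 37 C, then given compounds in DMSO plus TGF-beta1 (added as 0.25 ng/mL solution) for 5 hr. After the bla read, CellTiter-Glo was added to the same wells and luminescence read after 30 min at room temperature.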

Test [8] can be described thus: qHTS assay to identify small molecule agonists of the TGF-beta/Smad signaling pathway (AID 1346859; active = well fitted activation curve with a large enough effect in the signal ratio in the repeat runs, not every such curve was filed as active; the % refers to the signal ratio; also: series mostly up to about 77 µM). The essentials: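 Dual-wavelength fluorescence (460/530 nm emission) quantified beta-lactamase expression under the Smad binding element in HEK 293T cells following 5 hr compound treatment at 37 C.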
Test [9] deals with Progesterone receptor (Homo sapiens) (UniProt P06401). Nature of the test: qHTS assay to identify small molecule antagonists of the progesterone receptor (PR) signaling pathway (AID 1346795; active = well fitted inhibition curve with a large enough effect in the signal ratio in the repeat runs, not every such curve was filed as active; the % refers to the signal ratio; also: potency is read from the fitted curve at half-maximal effect). The essentials:
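After 6 hr plating at 37C in 2% stripped-serum medium, PR-UAS-bla HEK293T cells got compounds, then 1 nM R5020. Sixteen hours later, LiveBLAzer substrate was applied for 2 hr at room temperature and fluorescence was recorded.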

Test [10] shares this target. Put plainly: qHTS assay to identify small molecule agonists of the progesterone receptor (PR) signaling pathway (AID 1346784; calls by dose curve; also: nearly all actives have a fitted effect of over 30% in size). The essentials:
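The screen uses PR-UAS-bla HEK 293T cells in charcoal-stripped serum (2%). Compounds are applied for 16 hr at 37C after a 6 hr pre-incubation, and reporter activity is detected with a FRET beta-lactamase substrate after 2 hr at room temperature.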

Structures are written as SMILES. Results filed as inconclusive are left out. Activity calls are given as the source filed them. Unless noted, calls follow the shape of the dose curve; as a rule, active = well fitted curve in the direction sought with a large enough effect in the repeat runs; inconclusive = weak or mixed curves; inactive = no such curve, though single readings can be large; an effect the other way counts as inactive or inconclusive.

Sequence of Progesterone receptor (Homo sapiens) (P06401 whole entry, looked up): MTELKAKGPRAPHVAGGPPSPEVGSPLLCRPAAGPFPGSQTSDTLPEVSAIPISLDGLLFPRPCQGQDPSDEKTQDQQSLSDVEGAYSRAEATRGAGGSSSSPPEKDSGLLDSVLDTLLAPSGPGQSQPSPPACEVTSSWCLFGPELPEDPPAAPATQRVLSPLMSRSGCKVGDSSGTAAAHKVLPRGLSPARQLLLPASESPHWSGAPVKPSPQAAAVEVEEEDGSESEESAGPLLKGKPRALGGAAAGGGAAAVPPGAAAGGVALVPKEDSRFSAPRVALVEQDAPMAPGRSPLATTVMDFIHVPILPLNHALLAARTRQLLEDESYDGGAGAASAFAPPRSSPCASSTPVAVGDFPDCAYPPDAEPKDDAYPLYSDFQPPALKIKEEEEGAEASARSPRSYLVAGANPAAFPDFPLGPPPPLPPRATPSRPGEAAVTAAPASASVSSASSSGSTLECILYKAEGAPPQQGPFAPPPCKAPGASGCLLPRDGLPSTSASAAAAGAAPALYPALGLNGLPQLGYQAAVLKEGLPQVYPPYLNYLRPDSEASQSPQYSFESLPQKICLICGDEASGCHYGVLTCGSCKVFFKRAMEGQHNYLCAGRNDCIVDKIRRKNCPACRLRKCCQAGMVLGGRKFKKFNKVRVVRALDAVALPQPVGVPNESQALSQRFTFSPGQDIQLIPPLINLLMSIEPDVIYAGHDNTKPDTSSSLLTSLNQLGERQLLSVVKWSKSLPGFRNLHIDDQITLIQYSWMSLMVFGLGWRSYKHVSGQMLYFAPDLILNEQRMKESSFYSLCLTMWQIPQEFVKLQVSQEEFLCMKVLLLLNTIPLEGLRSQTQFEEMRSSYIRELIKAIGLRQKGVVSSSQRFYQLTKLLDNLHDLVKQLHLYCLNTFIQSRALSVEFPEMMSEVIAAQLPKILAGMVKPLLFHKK
Sequence of Thyrotropin-releasing hormone receptor (Homo sapiens) (P34981 whole entry, looked up): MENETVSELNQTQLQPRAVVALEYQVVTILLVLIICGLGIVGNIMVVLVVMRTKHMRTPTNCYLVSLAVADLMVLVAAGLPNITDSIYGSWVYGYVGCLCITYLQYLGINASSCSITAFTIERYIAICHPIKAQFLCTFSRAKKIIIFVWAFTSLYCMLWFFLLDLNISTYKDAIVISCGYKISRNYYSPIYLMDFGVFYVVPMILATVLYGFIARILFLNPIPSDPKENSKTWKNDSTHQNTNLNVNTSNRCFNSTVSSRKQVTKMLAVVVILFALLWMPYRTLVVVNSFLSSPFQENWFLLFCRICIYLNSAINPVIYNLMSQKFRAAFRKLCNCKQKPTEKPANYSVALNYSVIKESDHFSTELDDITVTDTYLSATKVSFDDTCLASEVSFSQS

`CCCN(CCC)c1c([N+](=O)[O-])cc(C(F)(F)F)c(N)c1[N+](=O)[O-]`: the Potency in test [1] was 60.9 µM (active); in test [2], 34.3 µM (active); in test [3], 21.6 µM (active); in [4] it was 48.9 µM (active). Also, the Potency result in test [5] was “inactive”.

Turning to `Clc1ccc2cc3ccccc3cc2c1`, the Potency entry in test [1], in test [2], in test [3], in test [4], in test [6] and in test [5] was “inactive” throughout.

As to `CCCCCCCCCCCC[N+](C)(C)CCCCCCCCCCCC`, the Potency in test [1] was 68.6 µM (active); in test [2], 43.3 µM (active); in test [3], 19.3 µM (active); in test [4] it was 34.7 µM (active). For the same compound, the Potency entry in test [6] and in [5] was “inactive” in each case.

On to `C=CC(=O)OCCn1c(=O)n(CCOC(=O)C=C)c(=O)n(CCOC(=O)C=C)c1=O`, for which the results for the Potency in test [1], in test [2] and in test [3] were 48.6 µM (active), 21.7 µM (active) and 43.3 µM (active), respectively. In addition, the Potency result in test [7], in test [6] and in test [5] was “inactive” each time.

On to `CC(=O)OCC(C)OC(C)=O` (configuration not stated), for which the Potency entry in test [1], in [2], in [3], in [7], in test [4] and in test [8] was “inactive” each time. The Potency result in [6] and in test [5] was “inactive” in each case.

Consider `c1cc(C(c2ccc(OCC3CO3)cc2)c2ccc(OCC3CO3)cc2)ccc1OCC1CO1` (configuration not stated), for which the Potency entry in test [1], in [2] and in test [7] was “inactive” each time.

For `COc1cccc2c1C(=O)c1c(O)c3c(c(O)c1C2=O)C[C@@](O)(C(=O)CO)C[C@@H]3O[C@H]1C[C@H](N)[C@H](O[C@@H]2CCCCO2)[C@H](C)O1`, the Potency in test [1] is 23.7 µM (active). Besides, the Potency result in test [2], in test [3], in test [7], in test [4], in test [8] and in [5] was “inactive” throughout.

As to `OC1(c2ccc(Cl)c(C(F)(F)F)c2)CCN(CCCC(c2ccc(F)cc2)c2ccc(F)cc2)CC1`, the Potency in test [1] is 33.5 µM (active); in test [2], 13.3 µM (active); in test [3], 13.3 µM (active); in test [4] it was 19 µM (active). The Potency result in [6] and in test [5] was “inactive” each time.

Consider `Fc1ccc(C(c2ccc(F)cc2)N2CCN(C/C=C/c3ccccc3)CC2)cc1`, for which the Potency result in test [1] and in test [8] was “inactive” each time. Further, in test [9], the Potency was 23.7 µM (active).

For the compound `CC(C)(C)c1ccc(C(=O)O)cc1`, the Potency result in test [1], in [2], in [3], in test [7], in test [4] and in test [8] was “inactive” throughout.

Take `CCc1cc(Cc2cc(CC)cc(C(C)(C)C)c2O)c(O)c(C(C)(C)C)c1`: the Potency in [1] was 48.6 µM (active); in test [2], 38.6 µM (active); in test [3], 30.6 µM (active); in test [7], 49 µM (active); in test [4], 54.9 µM (active). The Potency result in [8] was “inactive”.

Take `O=C(Oc1cccc2cccnc12)c1ccccc1`: the Potency entry in [1], in test [7], in test [4], in test [6] and in test [5] was “inactive” in each case. The Potency in test [2] was 4.22 µM (active); in [3], 4.73 µM (active).

As for `O=C(OCC(COC(=O)c1ccccc1)(COC(=O)c1ccccc1)COC(=O)c1ccccc1)c1ccccc1`, the Potency entry in [1], in [2], in [3], in [7], in test [4] and in test [8] was “inactive” throughout. Also, the Potency entry in test [6] and in test [5] was “inactive” in each case.

Turning to `NC(=O)N1C(=O)C(C(=O)c2cc(Cl)cs2)c2cc(F)c(Cl)cc21` (configuration not stated), the figures for the Potency in [1], in test [2] and in [3] were 24.3 µM (active), 30.6 µM (active) and 43.3 µM (active), respectively. The Potency result in [7], in test [4], in [8] and in test [5] was “inactive” each time.

On to `OCCCCCCCCCCCCBr`, for which the Potency entry in test [1], in test [2], in test [3], in test [7], in [4] and in [8] was “inactive” each time.

On to `CCOc1nc2cccc(C(=O)OC(C)OC(=O)OC3CCCCC3)c2n1Cc1ccc(-c2ccccc2-c2nn[nH]n2)cc1` (configuration not stated), for which, in test [1], the Potency entry is “inactive”. Also, the results for the Potency in test [2] and in [3] were 21.7 µM (active) and 19.3 µM (active), respectively.

Take `N=C1N=C(N)c2ccccc21`: the Potency entry in test [1], in [2], in [3], in test [7], in test [4] and in test [8] was “inactive” throughout. Also, the Potency entry in [5] is “inactive”.

As to `CS(=O)(=O)CCNCc1ccc(-c2ccc3ncnc(Nc4ccc(OCc5cccc(F)c5)c(Cl)c4)c3c2)o1`, the Potency result in test [1], in test [7], in test [4], in test [6] and in test [5] was “inactive” throughout. Also, the Potency was 18.8 µM (active) in test [2] and 15 µM (active) in [3].

`CN(C/C=C/C#CC(C)(C)C)Cc1cccc2ccccc12`: the Potency entry in test [1], in test [7], in test [4], in test [8], in [6] and in test [5] was “inactive” throughout. In addition, the Potency was 26.6 µM (active) in [2] and 13.3 µM (active) in test [3].

Consider `CCCCCCCCCCCC(=O)NCCCN(C)C`, for which the Potency entry in test [1], in test [8], in test [6] and in test [5] was “inactive” in each case. In addition, the Potency was 54.5 µM (active) in test [2], 30.6 µM (active) in test [3], 49 µM (active) in [7] and 54.9 µM (active) in [4].

As to `C/C(=C(/OCCOc1ccc(Cl)cc1)c1ccc(Cl)cc1Cl)n1ccnc1`, the Potency entry in test [1], in test [7], in [4] and in [8] was “inactive” each time. Also, the Potency in test [2] was 13.3 µM (active); in test [3], 16.8 µM (active).

Consider `ON=C1CCCC1`, for which the Potency result in test [9], in test [2], in test [4], in test [8], in [6] and in [5] was “inactive” in each case. In test [3], the Potency was 63.3 µM (active).

For the compound `O=C1c2c(O)ccc(Nc3ccc(CCO)cc3)c2C(=O)c2c([N+](=O)[O-])ccc(O)c21`, the Potency entry in test [10], in test [2], in test [3], in [7], in [4] and in [8] was “inactive” each time. The Potency result in [5] was “inactive”.

As for `CCCCCCCCCOC(=O)c1ccc(O)cc1`, in [9], the Potency is 24 µM (active). Besides, the Potency result in test [7] and in test [8] was “inactive” throughout.

Turning to `Nc1ccccc1O`, the Potency result in test [10], in [7], in test [4], in test [8], in [6] and in test [5] was “inactive” throughout.

On to `C[n+]1ccn(Cc2ccccc2)c1`, for which the Potency result in [10], in test [2], in [4], in test [8], in test [6] and in test [5] was “inactive” throughout.

On to `O=C1c2ccccc2Cc2ccccc21`, for which the Potency entry in [10], in test [2], in test [3], in [7], in test [4] and in test [6] was “inactive” throughout. For the same compound, the Potency entry in [5] is “inactive”.

Take `C=CC(=O)OCC(CO)(COCC(COC(=O)C=C)(COC(=O)C=C)COC(=O)C=C)COC(=O)C=C`: the Potency was 6.04 µM (active) in test [9]; 15.2 µM (active) in test [2]; 15.2 µM (active) in test [3]; 48.4 µM (active) in test [7]; 21.6 µM (active) in [4]. Moreover, the Potency entry in [8] was “inactive”.

`CN(C)C(=O)C1(N2CCCCC2)CCN(CC[C@@]2(c3ccc(Cl)c(Cl)c3)CN(C(=O)c3ccccc3)CCO2)CC1`: the Potency is 50.9 µM (active) in [9] and 20.3 µM (active) in test [3]. Moreover, the Potency entry in test [8] and in test [5] was “inactive” throughout.

Turning to `C=C(C)C(=O)OCC(O)COc1ccc(C(C)(C)c2ccc(OCC(O)COC(=O)C(=C)C)cc2)cc1` (configuration not stated), in test [9], the Potency is 61.1 µM (active). Further, the Potency result in [8] and in [5] was “inactive” each time.

In the case of `O=[N+]([O-])c1cc(Cl)c(Cl)c(Cl)c1Cl`, the Potency entry in [10], in test [2], in [3], in test [4], in [6] and in test [5] was “inactive” each time.

On to `C[C@H]1[C@H]2CC[C@H]3[C@@H]4CC=C5C[C@@H](N(C)C)CC[C@]5(C)[C@H]4CC[C@]23CN1C`, for which the Potency result in test [10], in test [2], in test [3], in test [7], in test [4] and in test [8] was “inactive” in each case. Moreover, the Potency entry in test [6] and in test [5] was “inactive” throughout.

(Values after PubChem BioAssay (Tox21).)
